An excerpt weighted towards active compounds, which were near 2.3% of everything screened.
TDP43 rescue = rescues yeast growth from TDP-43 toxicity; TDP-43 expressing yeast growth rescue, BacTiter-Glo, 24 h; Potency, µM (highest dose often 46.1 µM), for inactives: at the top dose growth rescue (activation), hits mostly activators; 410,000 tested, 1.8% active; AID 652104; also: potency is read from the fitted curve at half-maximal effect; % of control where 0% means no effect; nearly all actives have a fitted effect of over 50% in size
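Yeast cells expressing TDP-43 under galactose induction are exposed to compounds for 24 hr at 30 deg C. BacTiter-Glo luminescence measures growth, so protective compounds score as activators.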
FUS yeast rescue = FUS proteinopathy suppression in yeast | 390,000 tested, 0.24% active | S. cerevisiae FUS-expressing, growth rescue, OD600, 24 h | Potency, µM (top dose mostly 76.6 µM), actives largely listed as activators;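 also: potency is read from the fitted curve at half-maximal effect; plate controls were DMSO vehicle for no effect and reference control for full effect; nearly all actives have a fitted effect of over 55% in size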
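Compound concentration series was pinned onto galactose-induced FUS-expressing yeast seeded at OD 0.005. Plates sat 24hr at 30C; absorbance at 600 nm gave growth. DMSO served as background control.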
Abeta rescue = restores growth of yeast expressing A-beta42 peptide; yeast expressing A-beta42, growth rescue, OD600, 48 h; response scale: 0% DMSO, 100% iron-clioquinol control; 410,000 tested, 0.063% active; AID 1347071; Potency, µM (highest dose often 46.1 µM), usual class: activators; also: potency is read from the fitted curve at half-maximal effect; nearly all actives have a fitted effect of over 55% in size
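Growth rescue measured by 600 nm absorbance after 48 h yeast culture at 30 C with compound. Values normalized between DMSO and an equimolar ferric chloride plus clioquinol control.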
CCT chaperon mod = modulators of cytosolic chaperonin (CCT/TRiC) activity; purified chaperonin ATPase assay, HTRF ADP detection, 30 min; activity change, % (no concentration beside the values), hits read low; 360,000 tested, 0.3% active; in the data active = activity change below about -30%; also: % is scaled to controls: 0 for no effect and ±100 for the full control effect
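ATPase activity: ADP formed was measured by HTRF Transcreener (665/615 nm ratio) after 30 min at 37 deg C with 10 uM ATP. Compounds screened at one 76 uM concentration against 40 or 20 nM TRiC in Tris pH 7.4/KCl/MgCl2/DTT buffer.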
Mm-Cpn inhibitor = M. maripaludis TRiC chaperonin inhibition; purified Mm-Cpn ATPase, ADP Transcreener TR-FRET; 330,000 tested, 0.031% active; Potency, µM (doses to about 76.9 µM), inactives show top-dose activity, negative = inhibition, most hits filed as inhibitors; also: potency is read from the fitted curve at half-maximal effect; % is scaled to controls: 0 for no effect and ±100 for the full control effect; nearly all actives have a fitted effect of over 80% in size
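Purified archaeal chaperonin (25 nM final) was preincubated with compound for 10 min at 37°C, then ATP (10 uM final) was added for 30 min at 37°C in Tris pH 7.4/KCl/MgCl2/DTT buffer. ADP was quantified by HTRF Transcreener TR-FRET.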
aSyn rescue = rescues yeast growth from alpha-synuclein toxicity; Yeast expressing alpha-synuclein, growth rescue, BacTiter-Glo, 24 h; Potency, µM (doses to about 46.1 µM), for the others: at the highest dose growth rescue (activation), most hits filed as activators; 370,000 tested, 0.14% active; AID 652106; also: potency is read from the fitted curve at half-maximal effect; % of control where 0% means no effect; nearly all actives have a fitted effect of over 65% in size
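Galactose-induced alpha-syn yeast (OD600=0.02, raffinose-pregrown) + pinned cpd, 24 hr, 30 deg C; growth by BacTiter-Glo luminescence. Growth restoration scores as activation.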
Numbers without * were called inactive; i = inactive; ? = inconclusive; . = no result shown. Unless noted, calls follow the shape of the dose curve; as a rule, active = well fitted curve in the direction sought with a large enough effect; inconclusive = small, poorly fitted or top-dose-only effect, or another doubt; inactive = no such curve, though single readings can be large; an effect the other way counts as inactive or inconclusive.

SMILES	TDP43 rescue	FUS yeast rescue	Abeta rescue	CCT chaperon mod	Mm-Cpn inhibitor	aSyn rescue
O=C1c2ccccc2/C(=C\c2ccc3[nH]ccc3c2)N1c1ccccc1	?	i	i	-2.4	-8.8%	-22.0%
CCOC(=O)n1c2ccccc2c(=O)n1CCO	15.8%	i	i	-33.0*	.	2.9%
COc1ccc(-c2noc(CSc3nc4ccccc4[nH]3)n2)cc1	11.2µM*	i	i	.	.	.
O=C1CC(c2ccccc2)Oc2ccccc21 (stereo not given)	14.1µM*	i	i	-5.3	.	-1.3%
O=C(COc1ccc(Cl)cc1)NCCc1csc(-c2ccc(F)cc2)n1	11.2%	i	i	.	.	.
CC(C)CNC(=O)OCc1cn(Cc2c(F)cccc2F)nn1	.	i	.	.	.	.
O=S(=O)(NCc1ccccc1)c1ccc(Br)s1	11.2µM*	i	i	-0.4	-0.5%	9.6%
CC1(c2nnc(-c3ccc(F)cc3)o2)CC(c2c(Cl)cccc2Cl)=NO1 (stereo not given)	35.5µM*	i	i	-1.5	3.6%	-10.6%
CC1(C)Oc2ccc(NC(=O)C3COc4ccccc4O3)cc2O1 (stereo not given)	10µM*	i	i	-1.6	0.2%	-27.8%
Cc1ccccc1OCc1nnc(SCc2cc(=O)c3cc(F)ccc3[nH]2)n1C	6.0%	i	i	.	.	.
CCCOc1ccc(F)cc1-c1cc(C(=O)Nc2ccc(OC)cc2OC)[nH]n1	?	i	i	-1.3	.	-2.7%
N#Cc1cc([N+](=O)[O-])c2sc(C(N)=O)[n+]([O-])c2c1	.	.	.	.	.	-1.1%
c1cc(N2CCCC2)ccc1C(c1nnnn1C1CCCCC1)N1CCOCC1 (stereo not given)	-7.3%	39.8µM*	i	1.6	-2.9%	27.3%
O=C(NC1CCCCC1)c1ccc2c(c1)N(Cc1cccc(Cl)c1)C(=O)c1ccccc1S2(=O)=O	2.9%	i	i	.	.	.
COc1ccc2c3c([nH]c2c1)[C@]1(NCC3)C(=O)N(C)c2ccc(Cl)cc21	.	i	.	.	.	.
CN=C(NC#N)SCC(=O)c1ccc(Cl)cc1Cl	-8.3%	i	i	-38.0*	0.4%	-0.7%
CN(c1ncnc2onc(-c3cccc(Cl)c3)c12)C1CCCCC1	22.4µM*	i	i	.	.	.
COc1ccccc1NC(=O)Nc1nc(CC(=O)N2CCN(c3ccccc3F)CC2)cs1	0.0%	28.2µM*	i	0.3	-3.4%	0.0%
Fc1ccc(Nc2ncnc3sc4c(c23)CCC4)cc1	17.8µM*	i	i	-0.6	-0.3%	31.6µM*
N/C(=N\OC(=O)Oc1ccccc1)c1cccc([N+](=O)[O-])c1	15.6%	.	i	-0.8	-3.2%	-0.9%
COc1cccc(CNc2ccc([N+](=O)[O-])cc2C)c1	15.8µM*	i	i	0.4	0.0%	5.9%
c1ccc2sc(-c3csc4c3CCNC4)nc2c1	.	i	.	.	.	.
CCOC(=O)NN=C1c2ccccc2-c2ccccc21	5.01µM*	i	i	-5.1	-3.9%	-0.6%
O=[N+]([O-])c1cc(Cl)ccc1N1CCOCC1	4.5%	i	i	-0.3	4.5%	-5.2%
CC(C)Sc1nc2c(cnn2-c2ccccc2)c(=O)[nH]1	10.7%	i	i	-46.6*	-0.4%	2.1%
Cc1ccc(C2/C(=C(/O)c3ccc(Cl)cc3)C(=O)C(=O)N2CC2CCCO2)o1 (stereo not given)	0.7%	i	i	-0.9	0.0%	8.7%
O=[N+]([O-])c1ccc(Nc2nc(N/N=C\c3ccc4c(c3)OCO4)nc(N3CCCCC3)n2)cc1	11.2µM*	?	?	-3.9	-0.4%	-4.5%
O=[N+]([O-])c1ccccc1/C=C/C1Nc2cccc3cccc(c23)N1	.	i	.	.	.	.

High-throughput results from PubChem BioAssay.
